In ChEMBL document CHEMBL4513149, “CO-ADD screening of MMV (CH) - MMV compounds” (2021):
Entries with a potency or affinity are not part of this list.

Legend:
Staphylococcus aureus = settings: Concentration 20 uM; ASSAY_TEST Inhibition of Bacterial Growth; detection method Absorption (OD600); MEDIA CAMHB; plate type 384well; NBS; CORNING #3640; time 18 hr
Escherichia coli = settings: Concentration 20 uM; ASSAY_TEST Inhibition of Bacterial Growth; detection method Absorption (OD600); MEDIA CAMHB; plate type 384well; NBS; CORNING #3640; time 18 hr

Row | SMILES | Inhibition (Staphylococcus aureus) [%] | Inhibition (Escherichia coli) [%]
1 | Cc1ccc(S(=O)(=O)N2CCN(C(=O)c3cc(-c4ccccc4)n[nH]3)CC2)cc1 | 1.4 | 11.29
2 | CS(=O)(=O)Cc1nc2ccccc2oc1=O | 30.23 | 5.17
3 | CCOc1ccccc1NC(C)C(=O)Nc1cc(C(F)(F)F)ccc1N1CCOCC1 (centres undefined) | 15.12 | 7.27
4 | Cc1ncc(-c2ccnc(Nc3ccc(S(C)(=O)=O)cc3)n2)n1C(C)C [AZD-5438] | 28.03 | 5.82
5 | CC(C)c1ncc(-c2ccncc2)c([C@H]2CC[C@H](CNC(=O)c3cccnc3)CC2)n1 | 19.09 | 13.72
6 | CCN(CC)S(=O)(=O)c1ccc(Cl)c(C(=O)Nc2ccc3nc(C)sc3c2)c1 | 2.16 | 0.28
7 | Cc1ccc(C(=O)Nc2ccc(S(=O)(=O)O)c3cc(S(=O)(=O)O)cc(S(=O)(=O)O)c23)cc1NC(=O)c1cccc(NC(=O)Nc2cccc(C(=O)Nc3cc(C(=O)Nc4ccc(S(=O)(=O)O)c5cc(S(=O)(=O)O)cc(S(=O)(=O)O)c45)ccc3C)c2)c1 [SURAMIN] | 23.13 | 7.96
8 | COc1ccccc1C(C)NCC(=O)Nc1cc(C(F)(F)F)ccc1Cl (centres undefined) | 10.99 | 8.42
9 | Clc1ccc(Cl)c(CO[C@H]2CCCC[C@@H]2n2ccnc2)c1 | 22.53 | 7.4
10 | CCc1nc2ccc(Cl)cn2c1C(=O)NCc1ccc(N2CCC(c3ccc(OC(F)(F)F)cc3)CC2)cc1 [TELACEBEC] | 17.2 | 13.17
11 | c1ccc(-c2[nH]c3ccccc3c2C(c2ccccn2)N2CCCC2)cc1 (centres undefined) | 7 | 3.92
12 | N#Cc1ccc(-c2ccc(OCC(N)=O)cc2)cc1 | 6.41 | -3.93
13 | Cc1nnc(NCc2cccc(Cl)c2)c2ccccc12 | 21.63 | 9.19
14 | Cc1nn2c(O)c3c(nc2c1-c1ccc(F)cc1)CCCC3 | 17.1 | 16.25
15 | COc1ccc(CN2CCOc3ccc(C(C)(O)CN(C)C)cc3C2)cc1C (centres undefined) | 19.53 | 9.29
16 | Cc1nc2ccccn2c1C(=O)NCc1ccc(Cl)cc1 | 22.95 | 5.6

Row | SMILES | Inhibition (Staphylococcus aureus) [%] | Inhibition (Escherichia coli) [%]
17 | Cc1nn(C(=O)Nc2cccc(C(F)(F)F)c2)c(C)c1Sc1ncccn1 | 14.85 | 7.79
18 | O=C(c1ccc(F)cc1)N(CCNc1ccccc1)c1ccccc1 | 14.62 | 8.4
19 | Cc1nc(-c2cccc(NCc3ccccc3)c2)[nH]c1C | 19.75 | 6.38
20 | Cc1[nH]c2cc(F)cc(F)c2c(=O)c1-c1ccc(Oc2ccc(OC(F)(F)F)cc2)cc1 | 11.17 | -0.95
21 | COc1cncc(-c2cncc(N3CCN(c4ccncc4)CC3)n2)c1 | 18.85 | 13.61
22 | COc1ccc(C2=NN(C3CCCCCC3)C(=O)[C@@H]3CC=CC[C@H]23)cc1OCCCCOc1ccc(-c2nnn[nH]2)cc1 | 53.58 | 1.88
23 | Cc1ccc2oc(-c3cc(NC(=O)Cc4ccccc4)ccc3Cl)nc2c1 | 2.8 | 6.02
24 | COc1ccc(-c2nc(-c3cccc(NC(=O)Cc4ccc(F)cc4)c3)no2)cc1OC | 22.17 | 8.52
25 | N#Cc1ccc(-c2cnc(N)c(-c3ccc(C(N)=O)cc3)n2)cc1 | 16.7 | 7.7
26 | CCc1ccccc1-n1c(C)cn2c3c(=O)n(C(C(=O)OC)C(C)C)c(=O)n(C)c3nc12 (centres undefined) | 5.27 | 7.91
27 | CNC(=O)c1cc(S(=O)(=O)N2CCN(c3ccccn3)CC2)cs1 | 7.99 | -1.66
28 | COc1ccc(-c2onc(C(F)(F)F)c2-c2ccc(Cl)cc2)c(O)c1 | 22.97 | 5.79
29 | Cc1cc(C)n2nc(C(=O)Nc3cc(C(F)(F)F)ccc3N3CCOCC3)nc2n1 | 13.59 | 10.47
30 | CS(=O)(=O)c1cccc(-c2cnc3[nH]cc(-c4ccc(CCC(=O)O)cc4)c3c2)c1 | 21.11 | 7.22
31 | CC1(C)Cc2c(c(N3CCOCC3)nc3snc(Br)c23)CO1 | 19.87 | 4.52
32 | Cc1ccc(Oc2ccc(NC(=O)CNc3ccccc3N3CCCC3=O)cc2)cc1 | 5.88 | 6.72
